Experimental data: PubChem BioAssay (NCI)
This is part of a sample that, as a whole, favours compounds with a hit. Of some 79,000 tested, about 15% had one in any assay. Values without a mark were called inactive. Active and inactive are the calls of the source. Cut-off read from the data, not from the text of the source: active = growth inhibition above about 70%; inactive = the rest.

Assays:
[1] = NCI Yeast Anticancer Drug Screen. Data for the rad50 strain (AID 155);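 note: 0% = growth of vehicle-only cultures of the same strain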; settings: S. cerevisiae rad50 strain growth inhibition, active compounds read high
Method in brief: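 Readout: growth inhibition relative to vehicle-treated cultures. Compound exposure was carried out in a genetically defined yeast strain deficient in DNA damage repair.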

[2] = NCI Yeast Anticancer Drug Screen. Data for the mec2-1 strain (AID 157); settings: S. cerevisiae mec2-1 strain, active compounds read high
Method in brief: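 Using mec2-1 yeast: add compound, measure growth, express inhibition versus vehicle-treated cultures.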

[3] = NCI Yeast Anticancer Drug Screen. Data for the sgs1 mgt1 strain (AID 161);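 note: 0% = growth of cultures given vehicle only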; settings: S. cerevisiae sgs1 mgt1 strain, active compounds read high
Method in brief: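 Yeast cells carrying a defined DNA-repair defect were exposed to test compounds. Growth inhibition was measured relative to vehicle-treated controls.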

[4] = NCI Yeast Anticancer Drug Screen. Data for the cln2 rad14 strain (AID 165);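 note: 0% = growth equal to vehicle treated cultures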; settings: S. cerevisiae cln2 rad14 strain, active compounds read high
Method in brief: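 Yeast strain cln2 rad14, bearing defects in cell cycle control and DNA repair, serves as the test system; values reflect growth inhibition compared with vehicle.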

[5] = NCI Yeast Anticancer Drug Screen. Data for the bub3 strain (AID 167); settings: S. cerevisiae bub3 mutant strain, active compounds read high
Method in brief: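 Readout: yeast growth inhibition, expressed relative to vehicle-only wells. The test organism is a mutant strain from a panel with lesions in DNA repair or checkpoint genes.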

[6] = NCI Yeast Anticancer Drug Screen. Data for the mlh1 rad18 strain (AID 175); settings: S. cerevisiae mlh1 rad18 strain growth inhibition, active compounds read high
Method in brief: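 Steps: expose repair-defective yeast to compound; measure growth; express inhibition against vehicle-treated controls.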

[7] = at 5.0 µM (retest, dose inferred, filed as 0.5)
[8] = at 50.0 µM (retest, dose inferred, filed as 5.0)

| SMILES | growth inhibition [1, 7] | growth inhibition [1, 8] | growth inhibition ([1]; at 50.0 µM) | growth inhibition [2, 7] | growth inhibition [2, 8] | growth inhibition ([2]; at 50.0 µM) | growth inhibition [3, 7] | growth inhibition [3, 8] | growth inhibition ([3]; at 50.0 µM) | growth inhibition [4, 7] | growth inhibition [4, 8] | growth inhibition ([4]; at 50.0 µM) | growth inhibition [5, 7] | growth inhibition [5, 8] | growth inhibition ([5]; at 50.0 µM) | growth inhibition [6, 7] | growth inhibition [6, 8] | growth inhibition ([6]; at 50.0 µM) |
| --- | --- | --- | --- | --- | --- | --- | --- | --- | --- | --- | --- | --- | --- | --- | --- | --- | --- | --- |
| COc1c(C)c2c(c(O)c1C/C=C(\C)CCC(=O)O)C(=O)OC2 | 31% | 86% (active) | 85.3% (active) | 11% | 88% (active) | 90.9% (active) | 30% | 90% (active) | 92.2% (active) | 32% | 95% (active) | 90.2% (active) | 17% | 91% (active) | 89.2% (active) | 38% | 92% (active) |  |
| Cc1cccc2c(N)c3ccccc3nc12 | 12% | 57% | 87.7% (active) | 3% | 13% | 43.3% | 1% | 7% | 73.7% (active) | 6% | 15% | 45.6% | 0% | -9% | 45% | 6% | 24% | 67.8% |
| CC1(C)OC2C(COC(c3ccccc3)(c3ccccc3)c3ccccc3)OC(c3c[nH]c4c(N)ncnc34)C2O1 (stereo not given) | 9% | 99% (active) | 98.9% (active) | 40% | 99% (active) | 99.1% (active) | -6% | 99% (active) | 99.2% (active) | -20% | 99% (active) | 97.7% (active) | 10% | 99% (active) | 98.8% (active) | 25% | 99% (active) | 98.7% (active) |
| O=C1C=CC(=O)c2c(O)c(CO)c(CO)c(O)c21 | 28% | 95% (active) | 75.4% (active) | 27% | 96% (active) | 84.4% (active) | 28% | 94% (active) | 51% | 24% | 84% (active) | 15.5% | 40% | 98% (active) | 74.2% (active) | 30% | 96% (active) |  |
| Oc1ccc(Cl)cc1C(c1cc(Cl)ccc1O)C(Cl)(Cl)Cl | 99% (active) | 99% (active) | 99.5% (active) | 99% (active) | 99% (active) | 99.6% (active) | 100% (active) | 100% (active) | 99.4% (active) | 99% (active) | 99% (active) | 99.1% (active) | 100% (active) | 99% (active) | 99.5% (active) | 99% (active) | 99% (active) | 99.2% (active) |
| C/C(=N/NC(N)=S)c1ccc(C)cc1 | -4% | 40% | 69% | -4% | 6% | 3.5% | -5% | 2% | 40.2% | -11% | -22% | 2.3% | -13% | -8% | 45% | -4% | 20% | 66.1% |
| CCCCCCCCCCCC[n+]1ccc(CCCCCCCCC)cc1 | 99% (active) | 99% (active) | 99% (active) | 100% (active) | 99% (active) | 99.3% (active) | 100% (active) | 99% (active) | 99.5% (active) | 98% (active) | 99% (active) | 98.5% (active) | 100% (active) | 99% (active) | 98.8% (active) | 99% (active) | 99% (active) | 97.6% (active) |
| C(=N\Nc1ccc2ccccc2n1)/c1ccccn1 | 49% | 72% (active) | 90.7% (active) | 30% | 78% (active) | 92.6% (active) | 46% | 85% (active) | 93.1% (active) | 31% | 63% | 90.7% (active) | 44% | 81% (active) | 92.3% (active) | 50% | 87% (active) | 92.1% (active) |
| CC1(C=O)CCC23COC4(CCC5C6(C)CCC(OC7OCC(OC8OC(CO)C(O)C(OC9OC(CO)C(O)C(O)C9O)C8OC8OCC(O)C(O)C8O)C(O)C7OC7OC(CO)C(O)C(O)C7O)C(C)(C)C6CCC5(C)C4(C)CC2O)C3C1 (stereo not given) | 22% | 93% (active) | 66.8% | 14% | 96% (active) | 85.2% (active) | 9% | 96% (active) | 88.2% (active) | 18% | 94% (active) | 86.2% (active) | 16% | 97% (active) | 87.1% (active) | 22% | 98% (active) | 82.3% (active) |
| OC(c1cc(-c2ccc(C(F)(F)F)cc2)nc(C(F)(F)F)c1)C1CCCCN1 (stereo not given) | 23% | 39% | 56.1% | 24% | 35% | 76.2% (active) | 33% | 60% | 45.5% | 31% | 7% | 25.7% | 11% | 36% | 33.5% | 34% | 65% |  |
| Cc1cc2nc(CC(=O)c3ccncc3)c(=O)[nH]c2cc1C | -28% | 9% | 6.65% | 8% | -11% | 11.7% | 1% | 17% | 21.6% | -9% | 33% | 30.1% | -5% | 24% | 7.45% | -18% | 21% | 73.1% (active) |
| CC1CC(C)(C)OB(OC(C)CC(C)(C)OB2OC(C)CC(C)(C)O2)O1 (stereo not given) | -4% | -35% | 9.6% | -1% | -39% | 15.7% | -4% | -35% | 22.6% | 2% | -43% | 83% (active) | 1% | -33% | 17.7% | 0% | -34% | -32.9% |
| CC(=O)Nc1ccc(C(=O)CCl)cc1 | 98% (active) | 98% (active) | 76.3% (active) | 96% (active) | 99% (active) | 51.7% | 98% (active) | 99% (active) | 99% (active) | 87% (active) | 93% (active) | 51.6% | 99% (active) | 99% (active) | 7.6% |  |  |  |
| COC(=O)[C@]1(C)CCC[C@]2(C)c3ccc(C(C)C)cc3C(=O)[C@@H](Br)[C@@H]12 | 0% | 9% | 74.2% (active) | -2% | 46% | 51.9% | 3% | 58% | 63.5% | -12% | 44% | 22.1% | 2% | 52% | 82.4% (active) |  |  |  |
| Oc1ccccc1N=Cc1ccccc1 | 23% | 75% (active) | 61% | 13% | 35% | 44.2% | 21% | 29% | 60.6% | 12% | 45% | 19.5% | 56% | 86% (active) | 77.5% (active) | 41% | 81% (active) | 72.5% (active) |
| CCc1cnc2ccccc2c1/C=C/c1ccc(N(C)C)cc1 | -13% | 96% (active) | 98.4% (active) | 9% | 96% (active) | 97.3% (active) | 4% | 96% (active) | 92.3% (active) | -36% | 94% (active) | 93.1% (active) | 21% | 97% (active) | 96.8% (active) | -8% | 94% (active) | 94.7% (active) |
| CC(O)C(O)C(O)C(O)C(O)C(=O)NNc1ccccc1 (stereo not given) | 9% | 75% (active) | 44% | -1% | 37% | 52.6% | 7% | 40% | 63.2% | 10% | 71% (active) | 13.5% | 29% | 91% (active) | 75.6% (active) | 26% | 85% (active) | 83.2% (active) |
| CN=C(N)N/N=C(\c1ccccc1)c1ccc(Br)cc1 | 11% | 51% | 46.4% | 8% | 39% | 71% (active) | 13% | 43% | 16.9% | 18% | 33% | 12.3% | 5% | 63% | 1.9% | 10% | 64% | -2.1% |
